Records with an inconclusive call do not appear. Activity calls are given as the source filed them. The calls were made as follows, unless noted: active = hit-call score of the fitted dose curve at least 0.9, where 1 is the maximum; inactive = score below 0.9.
What was measured:
[1] = target: Nucleoli Translocation, AR (gene 367) (UniProt P10275); test: UPITT_HCI_U2OS_AR_TIF2_Nucleoli_Antagonist: University of Pittsburgh U2OS Androgen Receptor-Transcriptional Intermediary Factor 2 (AR-TIF2) Antagonism High Content Imaging Assay for Nucleoli Translocation (AID 2283997; active = hit-call score of the fitted dose curve at least 0.9, where 1 is the maximum)
Nucleoli Translocation, AR (gene 367), sequence (P10275 whole entry, looked up): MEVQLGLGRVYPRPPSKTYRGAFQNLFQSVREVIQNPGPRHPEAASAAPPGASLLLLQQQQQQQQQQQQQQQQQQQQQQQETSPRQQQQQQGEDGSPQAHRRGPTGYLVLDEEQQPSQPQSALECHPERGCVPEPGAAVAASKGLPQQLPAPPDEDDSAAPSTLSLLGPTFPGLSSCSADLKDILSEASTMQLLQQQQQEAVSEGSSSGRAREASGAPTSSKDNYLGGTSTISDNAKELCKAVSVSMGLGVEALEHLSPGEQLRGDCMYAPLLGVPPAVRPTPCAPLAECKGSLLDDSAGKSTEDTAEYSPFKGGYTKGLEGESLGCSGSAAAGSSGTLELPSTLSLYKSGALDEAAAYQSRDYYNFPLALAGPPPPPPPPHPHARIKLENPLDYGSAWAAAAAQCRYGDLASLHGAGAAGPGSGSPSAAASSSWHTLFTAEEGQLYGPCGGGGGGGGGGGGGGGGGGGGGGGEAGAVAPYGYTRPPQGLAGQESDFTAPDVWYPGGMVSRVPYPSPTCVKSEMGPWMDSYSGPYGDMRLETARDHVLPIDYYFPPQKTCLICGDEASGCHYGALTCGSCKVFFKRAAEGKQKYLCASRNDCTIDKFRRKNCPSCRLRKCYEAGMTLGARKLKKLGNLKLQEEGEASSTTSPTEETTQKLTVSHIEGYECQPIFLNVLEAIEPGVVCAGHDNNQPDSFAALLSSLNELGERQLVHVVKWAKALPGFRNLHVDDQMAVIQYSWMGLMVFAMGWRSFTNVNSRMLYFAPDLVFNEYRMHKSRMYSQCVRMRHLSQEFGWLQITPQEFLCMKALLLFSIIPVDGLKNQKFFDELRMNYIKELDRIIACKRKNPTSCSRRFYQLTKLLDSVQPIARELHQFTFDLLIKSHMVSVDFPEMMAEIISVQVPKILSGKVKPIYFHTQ
In short: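 U2OS cells expressing RFP-tagged human AR and GFP-tagged TIF2 were imaged by high-content fluorescence microscopy for red AR signal in the nucleolar region. Compounds were screened at 20 uM final (0.2% DMSO), with activity fitted relative to DHT as baseline.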

[2] = target: Ratio of Nucleoli Translocation and Cytoplasm, AR (gene 367) (UniProt P10275); test: UPITT_HCI_U2OS_AR_TIF2_Nucleoli_Cytoplasm_Ratio_Agonist: University of Pittsburgh U2OS Androgen Receptor-Transcriptional Intermediary Factor 2 (AR-TIF2) Agonism High Content Imaging Assay for Ratio of Nucleoli Translocation and Cytoplasm (AID 2284000; active = hit-call score of the fitted dose curve at least 0.9, where 1 is the maximum;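 also: hits raise the red nucleolar to cytoplasm ratio above vehicle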)
Ratio of Nucleoli Translocation and Cytoplasm, AR (gene 367), sequence (P10275 whole entry, looked up): as above
In short: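 U2OS cells expressing RFP-tagged human AR and GFP-tagged TIF2 were imaged by high-content fluorescence microscopy. The endpoint is the ratio of nucleolar to cytoplasmic red fluorescence, fitted for gain of signal relative to DMSO. Concentration-response spanned 0.195 to 50 uM final (0.5% DMSO).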

[3] = CCTE_Harrill_HTTr_Apoptosis_MCF7: CCTE's 6-hour Apoptosis Assessment for the High-Throughput Transcriptomics (HTTr) Platform, in MCF-7 cells cultured in DMEM + 10% fetal bovine serum, Harrill Lab (AID 2284011)
In short: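 High-content imaging of CellEvent Caspase 3/7 Green signal follows a six-hour exposure, with eight concentrations per chemical. MCF-7 cells grown in DMEM plus 10% fetal bovine serum; activity fitted in both directions against DMSO.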

[4] = CCTE_Harrill_HTTr_CellCount_MCF7: CCTE's Cell Proliferation Assessment for the High-Throughput Transcriptomics (HTTr) Platform, Harrill Lab (AID 2284012; active = hit-call score of the fitted dose curve at least 0.9, where 1 is the maximum;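 also: cells exposed to compound for six hours; intended direction is loss of nuclei count meaning fewer cells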)
In short: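 MCF7 cells exposed 6 hours to an eight-point dilution series; Hoechst-stained nuclei counted by high-content imaging. Bidirectional curve fitting against DMSO baseline.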

[5] = target: Nucleoli Translocation, AR (gene 367) (UniProt P10275); test: UPITT_HCI_U2OS_AR_TIF2_Nucleoli_Agonist: University of Pittsburgh U2OS Androgen Receptor-Transcriptional Intermediary Factor 2 (AR-TIF2) Agonism High Content Imaging Assay for Nucleoli Translocation (AID 2283998; active = hit-call score of the fitted dose curve at least 0.9, where 1 is the maximum)
In short: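 Nucleolar translocation of AR-RFP, with TIF2-GFP coexpressed in human osteosarcoma U2OS, imaged by high-content fluorescence. Compounds tested singly at 20 uM final, confirmed in triplicate, then titrated 0.195–50 uM final; gain-of-signal relative to DMSO.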

[6] = target: Ratio of Nucleoli Translocation and Cytoplasm, AR (gene 367) (UniProt P10275); test: UPITT_HCI_U2OS_AR_TIF2_Nucleoli_Cytoplasm_Ratio_Antagonist: University of Pittsburgh U2OS Androgen Receptor-Transcriptional Intermediary Factor 2 (AR-TIF2) Antagonism High Content Imaging Assay for Ratio of Nucleoli Translocation and Cytoplasm (AID 2283999; active = hit-call score of the fitted dose curve at least 0.9, where 1 is the maximum;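 also: antagonists lower the DHT-driven ratio of nucleolar to cytoplasmic red signal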)
In short: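 U2OS cells co-expressing RFP-tagged human AR and GFP-tagged TIF2, antagonist mode with DHT as baseline. Nucleolar-to-cytoplasmic red fluorescence ratio imaged by high-content microscopy; final compound 20 uM (0.2% DMSO) primary, 0.195–50 uM (0.5% DMSO) concentration-response.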

[7] = CCTE_Harrill_HTTr_Viability_MCF7: CCTE's 6-hour Cell Viability Assessment for the High-Throughput Transcriptomics (HTTr) Platform, in MCF-7 cells cultured in DMEM + 10% fetal bovine serum, Harrill Lab (AID 2284010)
In short: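 MCF-7 cells in DMEM + 10% FBS, 384-well, exposed 6 h to an eight-point dilution series. Membrane integrity scored by high-content imaging of propidium iodide exclusion; bidirectional fit versus DMSO.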

[8] = CCTE_Shafer_MEA_acute_spike_number: CCTE's Neural Acute Assay for Total Number of Spikes, Shafer Lab (AID 2284008)
In short: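 Total spike count from 40 min recordings before and during compound exposure (0.03-40 uM), given as per-well percent change. Cortical cultures from rat, DIV 13 or 15, 37 C; adaptive detection threshold 8x rms noise.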

[9] = CCTE_Shafer_MEA_acute_firing_rate_mean: CCTE's Neural Acute Assay for Mean Firing Rate, Shafer Lab (AID 2284009);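 also: analyzed for loss of signal so actives lower firing rate relative to DMSO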
In short: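 Read-out: well-mean spike rate (spikes/recording length/electrodes), % change from 40 min pre-dose baseline to 40 min with compound. Rat cortical cultures, DIV 13 or 15, 37 C; 0.03-40 uM; DMSO as negative control.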

[10] = CCTE_Shafer_MEA_acute_burst_number: CCTE's Neural Acute Assay for Single-Electrode Bursts, Shafer Lab (AID 2284013)
In short: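 Rat cortical cultures, DIV 13/15; 40 min baseline, then 40 min with compound 0.03-40 uM, 37 C. Spikes: 300-5000 Hz band-pass, threshold 8x rms noise. Readout = % change in single-electrode bursts vs baseline, loss-of-signal fit.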

[11] = CCTE_Shafer_MEA_acute_burst_duration_mean: CCTE's Neural Acute Assay for Mean Burst Duration, Shafer Lab (AID 2284014);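 also: hits are decreases in mean burst duration relative to DMSO controls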
In short: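 Primary rat cortical neurons on 16-electrode MEA wells, treated on DIV 13 or 15 with compound (0.03-40 uM; ≥3 wells each). 40-min baseline and 40-min exposure recordings at 37 C; percent change in mean burst duration per well versus DMSO.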

[12] = CCTE_Shafer_MEA_acute_interburst_interval_mean: CCTE's Neural Acute Assay for Mean Interburst Interval, Shafer Lab (AID 2284016);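 also: percent change of mean interburst interval versus each well's own pre-dose baseline; curves fitted for decrease in interburst interval relative to DMSO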
In short: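 Primary rat cortical neurons on 16-electrode MEA wells were recorded 40 min at baseline on DIV 13 or 15, then 40 min after compound (0.03-40 uM), at 37 C. Value is percent change in mean interburst interval per well, DMSO as negative control.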

[13] = CCTE_Shafer_MEA_acute_burst_percentage_std: CCTE's Neural Acute Assay for Standard Deviation of Burst Percentage, Shafer Lab (AID 2284018);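 also: fitted in the negative direction so actives lower burst percentage SD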
In short: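 Primary rat cortical neurons on 16-electrode MEA wells were recorded 40 min at baseline (DIV 13 or 15), then 40 min after compound (0.03-40 uM), at 37 C. Well value is SD across electrodes of spikes-in-bursts/total spikes; endpoint is percent change, DMSO-referenced.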

[14] = CCTE_Shafer_MEA_acute_per_network_burst_spike_number_mean: CCTE's Neural Acute Assay for Average Number of Spikes in a Network Burst, Shafer Lab (AID 2284019)
In short: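 Primary rat cortical neurons on 16-electrode MEA wells, DIV 13 or 15, 37 C; 40-min baseline then 40-min recording with compound (0.03-40 uM). Spikes per network burst (total spikes/number of bursts) expressed as percent change from baseline, DMSO reference.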

[15] = CCTE_Shafer_MEA_acute_per_network_burst_spike_number_std: CCTE's Neural Acute Assay for Standard Deviation of Number of Spikes in a Network Burst, Shafer Lab (AID 2284020);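 also: fitted for decrease in spike-number SD versus DMSO so actives lower it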
In short: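 Primary rat cortical neurons on 48-well MEAs (16 electrodes/well) recorded at DIV 13 or 15: 40-min baseline, then 40 min with compound (0.03-40 uM), 37 C. Value is percent change in SD of spikes per network burst, relative to DMSO.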

[16] = CCTE_Shafer_MEA_acute_per_network_burst_electrodes_number_mean: CCTE's Neural Acute Assay for Mean Number of Electrodes in a Network Burst, Shafer Lab (AID 2284021);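 also: curves fitted for decreases only so hits reduce electrodes per burst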
In short: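 Percent change from baseline was computed as mean electrode count per network burst, comparing 40 min recordings before and during compound (0.03-40 uM) exposure. Cultures were rat cortical neurons at DIV 13 or 15, recorded on MEAs at 37 C with an adaptive 8x rms threshold.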

For Cc1nc(-c2ccccn2)ncc1C(=O)Nn1cc(C)c2cc(F)ccc21, the outcome [1] was “inactive”, the outcome [2] was “inactive” and the outcome [3] was “inactive”. For the same compound, the outcome [4] was “inactive”.
In the case of CCc1cccc(CC)c1N, the outcome [1] is reported as “inactive”, the outcome [5] is reported as “inactive” and the outcome [6] is reported as “inactive”. For the same compound, the outcome [2] was “inactive”, the outcome [7] was “inactive” and the outcome [3] was “inactive”. For the same compound, the outcome [4] was “inactive”.
In the case of Cc1ncc([C@@H](CCCCCCc2ccc3c(n2)NCCC3)CC(=O)O)cn1, the outcome [8] is reported as “inactive”, the outcome [9] is reported as “inactive” and the AC50 [3] is reported as 1.6 µM (active). For the same compound, the AC50 [4] was 0.321 µM (active), the outcome [10] was “inactive” and the outcome [11] was “inactive”. For the same compound, the outcome [12] was “inactive”, the outcome [13] was “inactive” and the outcome [14] was “inactive”. For the same compound, the outcome [15] was “inactive” and the outcome [16] was “inactive”.
In the case of OCCOCCOCCO, the outcome [1] is reported as “inactive”, the outcome [5] is reported as “inactive” and the outcome [2] is reported as “inactive”. For the same compound, the outcome [7] was “inactive” and the outcome [3] was “inactive”.
In the case of CC(=O)c1ccccc1, the outcome [3] is reported as “inactive” and the outcome [4] is reported as “inactive”.
For CC(C)CC(C)O (stereo unspecified), the outcome [7] was “inactive” and the outcome [3] was “inactive”.
With O=C(O)c1ccc2c(c1)nc(C(=O)NC1CCN(C3CC3)CC1)n2Cc1cc(-c2ccc(Cl)s2)on1 the outcome [3] was “inactive” and the outcome [4] was “inactive”.
With C[C@@H](Oc1ccc(CNC(=O)c2cccnc2Oc2ccc3c(c2)OCO3)c(F)c1)C(=O)O the outcome [7] was “inactive”, the outcome [3] was “inactive” and the outcome [4] was “inactive”.
In the case of OC[C@H]1O[C@@H]2O[C@H]3[C@H](O)[C@@H](O)[C@@H](O[C@H]4[C@H](O)[C@@H](O)[C@@H](O[C@H]5[C@H](O)[C@@H](O)[C@@H](O[C@H]6[C@H](O)[C@@H](O)[C@@H](O[C@H]7[C@H](O)[C@@H](O)[C@@H](O[C@H]1[C@H](O)[C@H]2O)O[C@@H]7CO)O[C@@H]6CO)O[C@@H]5CO)O[C@@H]4CO)O[C@@H]3CO, the outcome [3] is reported as “inactive” and the outcome [4] is reported as “inactive”.
With CCCCN1C(=O)[C@@H]([C@H](O)C2CCCCC2)NC(=O)C12CCN(Cc1ccc(Oc3ccc(C(=O)O)cc3)cc1)CC2 the outcome [7] was “inactive”, the outcome [3] was “inactive” and the outcome [4] was “inactive”.
With CCCC(CCC)C(=O)O the outcome [3] was “inactive” and the outcome [4] was “inactive”.
In the case of CCCOc1ccc(S(=O)(=O)N2CCN(CC)CC2)cc1-c1nc2c(CC)n(Cc3ccccn3)nc2c(=O)[nH]1, the outcome [3] is reported as “inactive”.
With NC(N)=O the outcome [3] was “inactive” and the outcome [4] was “inactive”.
In the case of CCn1nc(C)c2c1C(=O)NCC(c1ccc(O)cc1)=N2, the outcome [7] is reported as “inactive”, the outcome [3] is reported as “inactive” and the outcome [4] is reported as “inactive”.
For CCCCCOC(C)=O, the outcome [3] was “inactive”.
With c1ccc2c(c1)-c1cccc3c1c-2cc1ccccc13 the outcome [7] was “inactive”, the outcome [3] was “inactive” and the outcome [4] was “inactive”.
In the case of CNC(C)=O, the outcome [7] is reported as “inactive” and the outcome [3] is reported as “inactive”.
For c1ccc2ncccc2c1, the outcome [3] was “inactive”.
With Cc1ccc(S(=O)(=O)NC(=O)NN2CCCCCC2)cc1 the outcome [3] was “inactive”.
In the case of NNC(=O)c1ccncc1, the outcome [3] is reported as “inactive”.
With NC(=O)N1c2ccccc2C=Cc2ccccc21 the outcome [3] was “inactive” and the outcome [4] was “inactive”.
In the case of O=C(O)CO, the outcome [3] is reported as “inactive”.
In the case of CCOC(N)=O, the outcome [3] is reported as “inactive”.
With CC(C)CCCCCCOC(=O)C1CCCCC1C(=O)OCCCCCCC(C)C (stereo unspecified) the outcome [3] was “inactive”.
In the case of COS(C)(=O)=O, the outcome [3] is reported as “inactive” and the outcome [4] is reported as “inactive”.
For Cn1cc[nH]c1=S, the outcome [3] was “inactive” and the outcome [4] was “inactive”.
In the case of OCCNCCO, the outcome [7] is reported as “inactive”, the outcome [3] is reported as “inactive” and the outcome [4] is reported as “inactive”.
In the case of NC(=O)N(O)[C@@H]1COc2cc(OCc3ccccc3)ccc21, the outcome [3] is reported as “inactive” and the outcome [4] is reported as “inactive”.
In the case of C=CN1CCCC1=O, the outcome [7] is reported as “inactive”, the outcome [3] is reported as “inactive” and the outcome [4] is reported as “inactive”.
With CCCCCCCCN(C)C the outcome [3] was “inactive” and the outcome [4] was “inactive”.
In the case of CC1(C)C(=O)N(Cl)C(=O)N1Cl, the outcome [7] is reported as “inactive”, the outcome [3] is reported as “inactive” and the outcome [4] is reported as “inactive”.
For S=P(N1CC1)(N1CC1)N1CC1, the outcome [3] was “inactive”.
In the case of C[C@]12C=CC(=O)C=C1CC[C@H]1[C@@H]3C[C@@H](O)[C@](O)(C(=O)CO)[C@@]3(C)C[C@H](O)[C@@]12F, the outcome [7] is reported as “inactive”, the outcome [3] is reported as “inactive” and the outcome [4] is reported as “inactive”.
In the case of OC(Cn1cncn1)(Cn1cncn1)c1ccc(F)cc1F, the outcome [3] is reported as “inactive”.
For O=C(O)[C@H](O)[C@@H](O)C(=O)O, the outcome [3] was “inactive”.
With Nc1ccn([C@@H]2O[C@H](CO)[C@@H](O)[C@@H]2O)c(=O)n1 the outcome [3] was “inactive”.
With CCCCCCCCCCCCCCO the outcome [7] was “inactive” and the outcome [3] was “inactive”.
In the case of O=C(N[C@H](CO)[C@H](O)c1ccc([N+](=O)[O-])cc1)C(Cl)Cl, the outcome [3] is reported as “inactive” and the outcome [4] is reported as “inactive”.
